The panel holds about 83,000 compounds, 20% with a hit somewhere; the sample as a whole holds those more often.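 Cell lines were cultured in 96-well plates, exposed to a single compound concentration, and assessed for percent growth 48 hours later.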 A number with no mark means an inactive call. Activity calls are given as the source filed them. Rule for the calls: active = growth percent below 10; inactive = the rest. *1 amine or outer side, *2 acyl side, *3 side chain or, on linkers, in order; H or OH if unused. Where a SMILES comes first, the peptide text is derived from it. Bridges are numbered along the chain shown (N, C = ends). Roman numbers before positions name the chains, in order. [ ]: non-standard residue; d: D form. Actinocin(1to9) = Cc1c2oc3c(C)ccc(C(=O)[*:2])c3nc-2c(C(=O)[*:1])c(N)c1=O; NMeV = CN[CH](C(=O)O)C(C)C; Sar = CNCC(=O)O

Test systems include RPMI-8226 leukemia; OVCAR-8 ovarian; OVCAR-5 ovarian; OVCAR-4 ovarian; SK-OV-3 ovarian; IGROV1 ovarian; OVCAR-3 ovarian; HS 578T breast; NCI/ADR-RES ovarian; SR leukemia.
Assay in all cases: NCI-60 one-dose screen, 48 h (100 = growth as untreated, 0 = no growth, -100 = all killed)
Common to all, as to details: 10 µM unless noted

As for `CC1C(c2ccccc2)OCCN1C(=S)Nc1ccc(S(=O)(=O)N2CCCCC2)cc1` (stereo not given), the growth is 80.4% with RPMI-8226 leukemia; 92.5% in the assay on OVCAR-8 ovarian; 87.9% in the assay with OVCAR-5 ovarian; 106% with OVCAR-4 ovarian; 110% in the assay on SK-OV-3 ovarian; 106% in the assay on IGROV1 ovarian. Moreover, the growth in the assay with OVCAR-3 ovarian is 114%; in the assay with HS 578T breast, 85.8%; in the assay with NCI/ADR-RES ovarian, 92.4%.
For the molecule `COc1ccc2c(c1OC)OCC(CN(C)C)C2=O` (stereo not given), the growth was 78.2% in the assay with SR leukemia; -40.8% (active) with RPMI-8226 leukemia; 92.9% in the assay on OVCAR-5 ovarian; -50.8% (active) with OVCAR-4 ovarian; 108% in the assay on SK-OV-3 ovarian; 93.3% in the assay with IGROV1 ovarian. Also, the growth in the assay on OVCAR-3 ovarian is 92.4%; in the assay on HS 578T breast it was 106%; in the assay with NCI/ADR-RES ovarian it was 106%.
Consider `COc1cc(NCc2ccc3nc(N)nc(N)c3c2C)cc(OC)c1OC` (tested in a mixture with another compound), for which the growth in the assay on SR leukemia was 31.7%; in the assay with RPMI-8226 leukemia it was 41.7%; in the assay on OVCAR-5 ovarian, 36.9%; in the assay on SK-OV-3 ovarian it was 58%; in the assay with IGROV1 ovarian, -10.2% (active); with OVCAR-3 ovarian, 55.3%. In addition, the growth was 44.1% with HS 578T breast and 32.2% in the assay with NCI/ADR-RES ovarian.
In the case of `C/C=C/c1cc2c(c(=O)o1)C(=O)[C@@H](O)[C@H](C)O2`, the growth with SR leukemia was 11.9%; with RPMI-8226 leukemia it was -45.7% (active); with OVCAR-5 ovarian, 87.5%; in the assay with OVCAR-4 ovarian, -12.6% (active); in the assay on SK-OV-3 ovarian, 109%; in the assay with IGROV1 ovarian, -46.9% (active). Further, the results for the growth in the assay with OVCAR-3 ovarian, with HS 578T breast and with NCI/ADR-RES ovarian were 47.5%, 93.4% and 86%, respectively.
`COc1c(C)c2c(c(O)c1C/C=C(\C)CCC(=O)O)C(=O)OC2`: the growth is 14% with SR leukemia; 57.8% in the assay on RPMI-8226 leukemia; 11.9% with OVCAR-8 ovarian; 44.5% with OVCAR-4 ovarian; 12.9% in the assay with IGROV1 ovarian; 34.4% with OVCAR-3 ovarian. Also, the results for the growth with HS 578T breast and in the assay on NCI/ADR-RES ovarian were 72% and 31.2%, respectively.
In the case of `NC(=Nc1nc(-c2ccccn2)cc2ccccc12)c1ccccn1`, the growth in the assay on SR leukemia was 6.67% (active); in the assay with RPMI-8226 leukemia, -11.3% (active); with OVCAR-5 ovarian, -15.7% (active); in the assay with OVCAR-4 ovarian it was 27.1%; in the assay on SK-OV-3 ovarian, 19.7%; in the assay with IGROV1 ovarian, -9.19% (active). For the same molecule, the growth in the assay on OVCAR-3 ovarian is 29.3%; in the assay on NCI/ADR-RES ovarian, -31.2% (active).
Take `O=C(O)c1cc2c(s1)C(=O)c1sccc1C2=O`: the growth with SR leukemia is -12.3% (active); in the assay on RPMI-8226 leukemia it was 74.3%; with OVCAR-5 ovarian, 78.3%; in the assay on OVCAR-4 ovarian it was -6.65% (active); with SK-OV-3 ovarian it was 115%; in the assay with IGROV1 ovarian, 56.3%. Besides, the growth was -18.6% (active) in the assay on OVCAR-3 ovarian, -18.8% (active) in the assay with HS 578T breast and 15.1% in the assay on NCI/ADR-RES ovarian.
With `O=C1/C(=C\c2ccc([N+](=O)[O-])cc2)CS(=O)(=O)C/C1=C/c1ccc([N+](=O)[O-])cc1`, the growth in the assay with SR leukemia was 0.134% (active); in the assay on RPMI-8226 leukemia, -19.4% (active); with OVCAR-5 ovarian it was -99% (active); with OVCAR-4 ovarian, -90.2% (active); in the assay on SK-OV-3 ovarian it was -43.3% (active); with IGROV1 ovarian it was -82.4% (active). In addition, the results for the growth in the assay with OVCAR-3 ovarian and in the assay with NCI/ADR-RES ovarian were -90.1% (active) and -80.4% (active), respectively.
As to `N#CC1c2ccccc2C=CN1C(=O)CCCl` (stereo not given), the growth in the assay on SR leukemia is 5.98% (active); with RPMI-8226 leukemia, 24.3%; with OVCAR-5 ovarian it was 108%; with OVCAR-4 ovarian, 108%; in the assay with SK-OV-3 ovarian, 97.2%; with IGROV1 ovarian, 95.3%. The growth in the assay on OVCAR-3 ovarian was 91.4%; with HS 578T breast, 104%; in the assay on NCI/ADR-RES ovarian it was 102%.
As to `CCC(C)C1NC(=O)C(NC(=O)c2c3nc4c(C(=O)NC5C(=O)NC(C(C)CC)C(=O)N6CCCC6C(=O)N(C)CC(=O)N(C)C(C(C)C)C(=O)OC5C)ccc(C)c4oc-3c(C)c(=O)c2N)C(C)OC(=O)C(C(C)C)N(C)C(=O)CN(C)C(=O)C2CCCN2C1=O` (stereo not given) (I: TIP[Sar][NMeV] / II: TIP[Sar][NMeV]; ester I:1-I:C, II:1-II:C; linker I:N-II:N via Actinocin(1to9); configuration not given here), the growth in the assay on SR leukemia was 5.31% (active); in the assay with RPMI-8226 leukemia, -18.8% (active); in the assay on OVCAR-5 ovarian it was -76.6% (active); in the assay on OVCAR-4 ovarian, -1.07% (active); in the assay on SK-OV-3 ovarian, 18.2%; in the assay with IGROV1 ovarian, -32.4% (active). Besides, the growth is 1.47% (active) in the assay on OVCAR-3 ovarian and -42.7% (active) in the assay on NCI/ADR-RES ovarian.
In the case of `COC1CC(C)C(OC)c2cc(O)cc(c2O)NC(=O)/C(C)=C/C=C\C(C)C(OC(N)=O)/C(C)=C\C(C)C1OC` (stereo not given), the growth in the assay on SR leukemia is -5.85% (active); in the assay with RPMI-8226 leukemia, 1.65% (active); in the assay with OVCAR-5 ovarian, 27.2%; in the assay with OVCAR-4 ovarian, -39.9% (active); with SK-OV-3 ovarian, 16.1%; in the assay on IGROV1 ovarian, -0.486% (active). In addition, the values for the growth with OVCAR-3 ovarian and with NCI/ADR-RES ovarian were 20.2% and -67.2% (active), respectively.
Turning to `C1=C(c2ccccc2)c2ccccc2C1`, the growth in the assay with SR leukemia was 93.6%; in the assay with OVCAR-8 ovarian, 114%; in the assay on OVCAR-5 ovarian it was 92%; in the assay on OVCAR-4 ovarian, 105%; in the assay on SK-OV-3 ovarian it was 109%; with IGROV1 ovarian it was 101%. Besides, the growth in the assay with OVCAR-3 ovarian is 106%; with HS 578T breast, 95.2%; in the assay on NCI/ADR-RES ovarian, 101%.
`CCC(C)C(N)C(=O)NC(CC(N)=O)C(=O)NC(CC(C)C)C(=O)NC(CCCCN)C(=O)NC(C)C(=O)NC(CC(C)C)C(=O)NC(C)C(=O)NC(C)C(=O)NC(CC(C)C)C(=O)NC(C)C(=O)NC(CCCCN)C(=O)NC(CCCCN)C(=O)NC(C(=O)NC(CC(C)C)C(N)=O)C(C)CC` (stereo not given): the growth is 85.8% with SR leukemia; 74.7% in the assay with RPMI-8226 leukemia; 166% with OVCAR-5 ovarian; 95.2% in the assay with OVCAR-4 ovarian; 110% in the assay with SK-OV-3 ovarian; 102% in the assay on IGROV1 ovarian. In addition, the growth is 117% with OVCAR-3 ovarian and 102% in the assay on NCI/ADR-RES ovarian.
On to `CCC(=O)c1cc([N+](=O)[O-])c(Br)s1`, for which the growth is -19.5% (active) in the assay with SR leukemia; 91.4% in the assay with OVCAR-8 ovarian; 109% in the assay on OVCAR-4 ovarian; 95.8% in the assay with SK-OV-3 ovarian; 105% in the assay with IGROV1 ovarian; 82.4% in the assay with OVCAR-3 ovarian. Moreover, in the assay with NCI/ADR-RES ovarian, the growth was 105%.
Regarding `[Cl-].[Rh+3].c1ccc(-c2ccnc3c2ccc2c(-c4ccccc4)ccnc23)cc1.c1ccc(-c2ccnc3c2ccc2c(-c4ccccc4)ccnc23)cc1.c1ccc(-c2ccnc3c2ccc2c(-c4ccccc4)ccnc23)cc1`, the growth in the assay with SR leukemia was 89.4%; in the assay on RPMI-8226 leukemia, 91.1%; with OVCAR-5 ovarian, -2.79% (active); with OVCAR-4 ovarian it was 84.8%; in the assay with SK-OV-3 ovarian it was 77.9%; in the assay on IGROV1 ovarian, 66.5%. In addition, the growth is 69.8% in the assay with OVCAR-3 ovarian and 95.7% in the assay on NCI/ADR-RES ovarian.

For the origin of these results see PubChem BioAssay (NCI).
